Records with an inconclusive call do not appear. Unmarked numbers belong to inactive results. Calls of active or inactive are those of the source. Calls follow the shape of the dose curve; as a rule, active = well fitted curve in the direction sought with a large enough effect; inconclusive = small, poorly fitted or top-dose-only effect, or another doubt; inactive = no such curve, though single readings can be large; an effect the other way counts as inactive or inconclusive.

Assay [1] addresses Aldehyde dehydrogenase, mitochondrial (Homo sapiens) (UniProt P05091). The experiment in a line: qHTS for Inhibitors of the Aldehyde Dehydrogenase Family (ALDH2) Primary screen (AID 2061308).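 Also: plate controls were vehicle for no effect and reference inhibitor for full effect; nearly all actives have a fitted effect of over 55% in size.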
Assay [2] deals with Retinaldehyde dehydrogenase 3 (Homo sapiens) (UniProt P47895). The experiment in a line: qHTS for Inhibitors of the Aldehyde Dehydrogenase Family (ALDH1A3) Validation screen (AID 2061312). Also: % is scaled to controls: 0 for no effect and ±100 for the full control effect; nearly all actives have a fitted effect of over 45% in size.
Assay [3] has the same target. As to the kind of experiment: qHTS for Inhibitors of the Aldehyde Dehydrogenase Family (ALDH1A3) Primary screen (AID 2061315).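 Also: plate controls were DMSO vehicle for no effect and reference inhibitor for full effect.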
Assay [4] can be described thus: BET inhibitor-based combinations targeting novel dependencies in MECOM-rearranged (r) AML: SET-2 cell line (AID 2202231). Also: nearly all actives have a fitted effect of over 35% in size. Also: potency is read from the fitted curve at half-maximal effect.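 As to viability: plate controls were DMSO treated cells for no effect and wells without cells for full effect.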 To be noted: SET-2 AML cells viability, CellTiter-Glo luminescence, 48 h; viability: hits give low values, concentration not given here. A digest of the protocol:
(§1)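 A 48 hr incubation preceded viability reading by CellTiter-Glo, with 15 min room-temperature development. Dose series had 11 points; normalization used DMSO and empty wells; AUC was computed and mean-centered per line as Z-AUC.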

Assay [5] in a line: BET inhibitor-based combinations targeting novel dependencies in MECOM-rearranged (r) AML: OCI-AML3 cell line (AID 2202232). Also: potency is read from the fitted curve at half-maximal effect; nearly all actives have a fitted effect of over 35% in size. The note with it: Potency: OCI-AML3 viability. A digest of the protocol:
as §1

Assay [6] is described as follows: BET inhibitor-based combinations targeting novel dependencies in MECOM-rearranged (r) AML: MV-4-11 cell line (AID 2202233). Also: potency is read from the fitted curve at half-maximal effect; nearly all actives have a fitted effect of over 45% in size. A digest of the protocol: (§2)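 Each compound is tested in an 11-point concentration series against 500 seeded cells/well for 48 hr. The luminescent viability signal is normalized to DMSO and blank wells, then reduced to AUC and a cell-line-centred Z-AUC.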

The nature of assay [7]: BET inhibitor-based combinations targeting novel dependencies in MECOM-rearranged (r) AML: HNT-34 cell line (AID 2202234). Also: potency is read from the fitted curve at half-maximal effect; nearly all actives have a fitted effect of over 35% in size. A digest of the protocol: as §2
A short description of assay [8]: BET inhibitor-based combinations targeting novel dependencies in MECOM-rearranged (r) AML: UCSD-AML1 cell line (AID 2202235). Also: nearly all actives have a fitted effect of over 40% in size. Also: potency is read from the fitted curve at half-maximal effect. A digest of the protocol: as §2
Assay [9] in a line: BET inhibitor-based combinations targeting novel dependencies in MECOM-rearranged (r) AML: AML-191 cell line (AID 2202236; also: potency is read from the fitted curve at half-maximal effect; nearly all actives have a fitted effect of over 35% in size). A digest of the protocol:
as §1

The nature of assay [10]: BET inhibitor-based combinations targeting novel dependencies in MECOM-rearranged (r) AML: AML-194 cell line (AID 2202237; also: potency is read from the fitted curve at half-maximal effect; nearly all actives have a fitted effect of over 40% in size). A digest of the protocol: as §1

Consider `Cc1nc2ccc(CN(C)c3ccc(C(=O)NC(CCC(=O)O)C(=O)O)s3)cc2c(=O)[nH]1` (centres undefined), for which the Potency result in [1], in [2] and in [3] was “inactive” in each case.
Regarding `CN(C)C(=O)COC(=O)c1cc(-c2ccc(C3CCNCC3)cc2)c2ccc(-c3ccc(C(F)(F)F)cc3)cc2c1`, the Potency entry in [1], in assay [2] and in assay [3] was “inactive” each time.
As to `NC(=O)c1nc(Nc2ccccc2)sc1NC(=O)C1CCCCC1`, the Potency result in assay [1], in [2] and in assay [3] was “inactive” each time.
Consider `OC(CNCCc1c[nH]c2ccccc12)Cn1c2ccccc2c2ccccc21` (centres undefined), for which the Potency result in assay [1], in assay [2] and in [3] was “inactive” each time.
With `CN(C)c1nc(NC2CCC(NC(=O)c3ccc(F)c(F)c3)CC2)nc2ccccc12` (centres undefined), the Potency entry in [1], in assay [2] and in assay [3] was “inactive” in each case.
Turning to `CN(c1nccc(=O)[nH]1)C1CCN(c2nc3ccccc3n2Cc2ccc(F)cc2)CC1`, the Potency result in [1], in assay [2] and in [3] was “inactive” in each case.
Turning to `CC(=O)c1c(OCCN2CCCCC2)c(OCCC(C)c2ccc(F)cc2)c2oc(C)nc2c1C` (centres undefined), the Potency entry in assay [1], in assay [2] and in assay [3] was “inactive” each time.
As for `CCc1cnn2c(NCc3ccc[n+]([O-])c3)cc(N3CCCCC3CCO)nc12` (centres undefined), the Potency result in [1], in [2] and in assay [3] was “inactive” in each case.
Consider `N#Cc1ccc(COC[C@H]2O[C@@H](n3c(NCc4ccc(Cl)c(Cl)c4)nc4c(N)ncnc43)[C@H](O)[C@@H]2O)cc1`, for which the Potency result in [1], in [2] and in assay [3] was “inactive” in each case. Further, the Potency was 7.42 µM (active) in [4]; 2.63 µM (active) in assay [5]; 14.8 µM (active) in assay [6]; 2.95 µM (active) in assay [7]; 2.63 µM (active) in assay [8].
As for `CCC[C@H]1C[C@H](C(=O)N[C@@H]([C@@H]2O[C@@H](SC)[C@@H](O)[C@@H](O)[C@@H]2O)[C@H](C)Cl)N(C)C1`, the Potency entry in assay [1], in assay [2] and in [3] was “inactive” throughout.
Consider `Fc1ccc(C2CCNC[C@H]2COc2ccc3c(c2)OCO3)cc1` (some centres undefined), for which the Potency entry in [1], in assay [2] and in assay [3] was “inactive” each time.
As for `OC1CCC(Nc2ncc3nc(Nc4c(F)cc(F)cc4F)n([C@H]4CCOC4)c3n2)CC1` (some centres undefined), the Potency result in assay [1], in assay [2] and in [3] was “inactive” throughout.
Take `CCOC(=O)[C@@H](N)Cc1ccc(-c2cc(O[C@H](c3ccc(Cl)cc3-n3ccc(C)n3)C(F)(F)F)nc(N)n2)cc1`: the Potency entry in assay [1], in [2], in [3] and in assay [8] was “inactive” throughout. The Potency was 26.3 µM (active) in [4]; 11.8 µM (active) in assay [5]; 9.34 µM (active) in [6]; 23.5 µM (active) in assay [7]; 23.5 µM (active) in assay [9]; 26.3 µM (active) in assay [10].
For the compound `O=C(c1ccc(Cl)c([N+](=O)[O-])c1)N1CCN(c2ccccc2F)CC1`, the Potency result in assay [1], in assay [2] and in assay [3] was “inactive” in each case.
On to `CCCc1cc(C)[nH]c(=O)c1CNC(=O)c1cc(-c2ccc(N3CCN(C(C)C)CC3)nc2)cc2c1cnn2C(C)C`, for which the Potency entry in assay [1], in assay [2] and in assay [3] was “inactive” each time. In [4], the viability is 110%. Also, the Potency was 18.6 µM (active) in assay [5]; 16.6 µM (active) in assay [6]; 20.9 µM (active) in [7]; 16.6 µM (active) in assay [8]; 29.5 µM (active) in assay [9].
Take `Cc1ccc(O)cc1Nc1ccnc(Nc2cccc(C(N)=O)c2)n1`: the Potency result in assay [1], in [2] and in assay [3] was “inactive” throughout.
Consider `CC(C)(C)CC(C)(C)c1ccc(OCCOCC[N+](C)(C)Cc2ccccc2)cc1`, for which the Potency entry in assay [1], in [2] and in [3] was “inactive” throughout.
With `COc1ccc(NS(=O)(=O)c2sc3ccc(Cl)cc3c2C)cc1N1CCNCC1`, the Potency result in assay [1], in assay [2] and in [3] was “inactive” throughout.
For the compound `C[C@@H]1C[C@H]2[C@@H]3C[C@H](F)C4=CC(=O)C=C[C@]4(C)[C@@]3(F)[C@@H](O)C[C@]2(C)[C@@]1(O)C(=O)CO`, the Potency result in assay [1], in assay [2] and in [3] was “inactive” throughout.
As to `CCc1cc2c(cc1CC)CC(NCC(O)c1ccc(O)c3[nH]c(=O)ccc13)C2` (centres undefined), the Potency result in [1], in [2] and in assay [3] was “inactive” each time.
Turning to `O=C1Cc2c([nH]c3ccc(Br)cc23)-c2ncccc2N1`, the Potency entry in assay [1], in assay [2] and in assay [3] was “inactive” in each case.
With `COc1ccc(N(C(=O)Nc2c(C)cccc2C)c2cc(Nc3ccc(N4CCN(C)CC4)cc3)ncn2)c(OC)c1`, the Potency entry in [1], in assay [2] and in [3] was “inactive” throughout.
As to `CC(C)Oc1ccc(C(=O)NC(CNC(=O)CN(C)C)Cc2ccc(-c3cn4cccc(C(C)O)c4n3)cc2)cc1Cl` (centres undefined), the Potency result in assay [1], in [2] and in assay [3] was “inactive” throughout.
For the compound `CC(=O)OCC(=O)[C@@]1(O)[C@H](C)C[C@H]2[C@@H]3CCC4=CC(=O)C=C[C@]4(C)[C@@]3(F)[C@@H](O)C[C@@]21C`, the Potency entry in [1], in [2] and in [3] was “inactive” in each case.
In the case of `C=C[C@H]1CN2CC[C@H]1C[C@H]2[C@H](O)c1ccnc2ccc(OC)cc12`, the Potency entry in assay [1], in assay [2] and in [3] was “inactive” in each case.
As to `CCCc1[nH]nc2c1C(c1cc(Cl)cc(Cl)c1O)C(C#N)=C(N)O2` (centres undefined), the Potency result in [1], in assay [2] and in assay [3] was “inactive” in each case.
For the compound `CC(=O)N1CCN([C@H]2CCN(C(=O)N(C)[C@H](C)c3cc(C(F)(F)F)cc(C(F)(F)F)c3)[C@@H](c3ccc(F)cc3C)C2)CC1`, the Potency entry in [1], in [2] and in assay [3] was “inactive” throughout.
As for `CC(=O)OC1C(=O)C2(C)C(O)CC3OCC3(OC(C)=O)C2C(OC(=O)c2ccccc2)C2(O)CC(OC(=O)C(O)C(NC(=O)c3ccccc3)c3ccccc3)C(C)=C1C2(C)C` (centres undefined), the Potency result in assay [1], in assay [2] and in assay [3] was “inactive” in each case.
Turning to `CN(c1ccccc1CNc1nc(Nc2ccc3c(c2)CC(=O)N3)ncc1C(F)(F)F)S(C)(=O)=O`, the Potency result in [1], in [2] and in assay [3] was “inactive” in each case.
In the case of `CC(NC(=O)Cc1cc(F)cc(F)c1)C(=O)NC1C(=O)N(C)c2ccccc2-c2ccccc21` (centres undefined), the Potency entry in [1], in [2] and in assay [3] was “inactive” in each case.
Consider `CN(C)C(CCOc1cccc2ccccc12)c1ccccc1` (centres undefined), for which the Potency result in assay [1], in assay [2] and in assay [3] was “inactive” in each case.
Take `COc1cc2ncnc(N3CCC(Oc4cnc5ccccc5n4)C3)c2cc1OC` (centres undefined): the Potency entry in assay [1], in assay [2] and in assay [3] was “inactive” each time.

The values are drawn from PubChem BioAssay (NCATS).
